Experimental findings from PubChem BioAssay are described below.

Inconclusive results are not listed. Calls of active or inactive are those of the source.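 The calls were made as follows, unless noted: active = Her2 level under about 52% in both replicate screens, with viability over 70% of control (limit read from the data); inconclusive = Her2 under the limit in one screen only, or viability under 70%; inactive = Her2 level above the set limit.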

Assay [1] can be described thus: reducers of endogenous Her2 protein level, primary screen, SKBR3 breast tumor cells, AlphaScreen, ATP viability (AID 461).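 As to Her2 level: lower value means less Her2 protein in the cells.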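 As to viability: percent of carrier control wells set as 100% viability.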 The following applies: 18-24 h, measured here: SKBR3 viability, ATP luminescence, at 10 µM.
Assay [2] has as its target Receptor tyrosine-protein kinase erbB-2 (Homo sapiens) (UniProt P04626). Described as above. Conditions: 18-24 h, at 10 µM, stronger effect = lower value.
A short description of assay [3]: SK-BR-3 cell growth inhibitors, pilot screen, 24 h, human (AID 572;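 active = viability at or below 10% of carrier control in both of two separate runs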;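 also: compound exposure lasted between 18 and 24 h rather than exactly 24 h; 100% = carrier-treated control wells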). Conditions: SK-BR-3 viability, CellTiter-Glo luminescence, at 10 µM, stronger effect = lower value. In general terms: Cellular ATP, detected with luciferase, serves as a proxy for viable cell number.
Assay [4] is described as follows: HUVEC growth inhibition – cell-based, human, primary screen (AID 575;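 active = viability at or below 30% in both replicate assays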;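 also: 100% = median of untreated cell wells with 0.1% DMSO on each plate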). Conditions: HUVEC proliferation, CellTiter-Glo luminescence, 72 h; at 10 µM; stronger effect = lower value.
Assay [5] is described as follows: growth inhibitors of H69AR lung tumor, primary screen, human, duplicate replicates (AID 580;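 active = viability at or under a set limit in both replicates, limit being median viability minus 3 SD, cut at about 48% in these data, passing the limit was not always enough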;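 also: 100% = mean luminescence of untreated wells and 0% = no signal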). The following applies: H69AR lung tumor cells viability, ATP luminescence, 72 h; at 10 µM; stronger effect = lower value.
Assay [6] in a line: reversal of MRP1-mediated doxorubicin resistance, pilot screen, H69AR cells, doxorubicin co-treatment (AID 601;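 active = viability loss from added drug above about 55%, and viability with drug at most 40%, in both replicates, limit read from the data, passing the limit was not always enough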). Conditions: CellTiter-Glo, 72 h, at 10 µM; for differential viability (reversal): stronger effect = higher value.
The nature of assay [7]: 384-well plate pilot, post-Golgi transport modulator project, inhibition of yeast transport mutant growth (AID 636; in the data active = inhibition above about 31%). The following applies: absorbance 615 nm, about 18 h, stronger effect = higher value.
Assay [8] in a line: growth suppression of yeast trafficking mutant, preliminary HTS, modulators of trafficking downstream of Golgi apparatus project, 1536-format plate, OD 615 nm (AID 637; in the data active = inhibition above about 30%). Conditions: yeast transport mutant growth, absorbance 615 nm, 18 h; stronger effect = higher value.
Assay [9] in a line: OD615 S. cerevisiae growth inhibition, permissive medium, pilot counter-assay, permissive growth control for S. cerevisiae lifespan shortening project (AID 705;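 active = growth inhibition above 25% in both replicates, a cutoff set 3 SD above the mean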). Conditions: OD615, 24 h, at 10 µM, stronger effect = higher value.
A short description of assay [10]: Restrictive medium S. cerevisiae growth inhibition, OD615, pilot screen of yeast lifespan reduction project, restrictive growth control (AID 706;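 active = growth inhibition above a set limit, 3 SD over mean compound inhibition, in both replicates, cut at about 43% in these data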;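 also: modified DeaD lifespan yeast strain shifted to restrictive glucose medium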). The following applies: OD615, 48 h, at 10 µM, stronger effect = higher value.
A short description of assay [11]: viability gain of MRP-1-high H69AR cells under doxorubicin, pilot screen, MRP-1 activator project, CellTiter-Glo, duplicate (AID 807;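 active = viability increase at or above a cutoff of the median across tested compounds plus 3 SD, cut at about 8.5% in these data, passing the limit was not always enough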;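 also: compound pretreatment 18-22 h then 72 h combined with doxorubicin; 0% = doxorubicin alone and 100% = vehicle without doxorubicin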). Conditions: H69AR viability with doxorubicin, CellTiter-Glo luminescence; at 10 µM; stronger effect = higher value.
A short description of assay [12]: growth suppression of beta-catenin knockout HCT116, pilot screen, human colon tumor cells (AID 823;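 active = cell viability at or below a set limit in both duplicate runs, the limit being the all-compound median minus 4 SD, cut at about 23% in these data, passing the limit was not always enough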;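 also: 0% = wells killed by 20 µM Hyamine and 100% = untreated DMSO cell wells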). The following applies: CellTiter-Glo, 60 h, at 10 µM, stronger effect = lower value.
Assay [13] is described as follows: growth suppression of PTEN-deleted HCT116, pilot screen, cell-based, HCT116 clonal line, CellTiter-Glo (AID 824;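 active = viability at or below 27.92% in each of two runs, the all-compound median minus 4 SD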;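 also: 0% = 20 µM Hyamine control and 100% = vehicle cell control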). Conditions: 60 h, at 10 µM, stronger effect = lower value.
Assay [14] in a line: inhibitors of the yeast RAM network, pilot screen, dse1pr::URA3 reporter, 5-FOA selection (AID 869;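 active = inhibition over a set limit, the all-compound mean plus 3 SD, in both replicate runs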;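 also: 0% = DMSO wells with no growth and 100% = 10 µM 1-NA-PP1 with full growth; RAM network block rescues cells from 5-FOA so hits raise OD615 growth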). The following applies: S. cerevisiae dse1pr::URA3 5-FOA growth, OD615, 2 d; at 10 µM; stronger effect = higher value; strain carries analog-sensitive mutant Cbk1 kinase.
Assay [15] is described as follows: RAM signaling pathway blockade in yeast – S. cerevisiae, Pdr1DBD-CYC8 efflux-inhibited sensitized strain, primary screen (AID 1298;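 active = RAM network inhibition above 8.4% in each of two replicates, 3 SD over the compound average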;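 also: 0% = DMSO untreated cells without growth and 100% = 10 µM 1-NA-PP1 full growth; higher means more yeast growth rescued from 5-FOA killing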). Conditions: S. cerevisiae cbk1-as DSE1-URA3 strain, 5-FOA growth OD615, 2 d; at 50 µM; stronger effect = higher value.
Setting [16] is: H69AR cells + 2 uM doxorubicin, measured here: viability with 2 uM doxorubicin, stronger effect = lower value.
Where [17] appears, read: H69AR cells, compound alone cytotoxicity.

Receptor tyrosine-protein kinase erbB-2 (Homo sapiens), sequence (P04626 whole entry, looked up): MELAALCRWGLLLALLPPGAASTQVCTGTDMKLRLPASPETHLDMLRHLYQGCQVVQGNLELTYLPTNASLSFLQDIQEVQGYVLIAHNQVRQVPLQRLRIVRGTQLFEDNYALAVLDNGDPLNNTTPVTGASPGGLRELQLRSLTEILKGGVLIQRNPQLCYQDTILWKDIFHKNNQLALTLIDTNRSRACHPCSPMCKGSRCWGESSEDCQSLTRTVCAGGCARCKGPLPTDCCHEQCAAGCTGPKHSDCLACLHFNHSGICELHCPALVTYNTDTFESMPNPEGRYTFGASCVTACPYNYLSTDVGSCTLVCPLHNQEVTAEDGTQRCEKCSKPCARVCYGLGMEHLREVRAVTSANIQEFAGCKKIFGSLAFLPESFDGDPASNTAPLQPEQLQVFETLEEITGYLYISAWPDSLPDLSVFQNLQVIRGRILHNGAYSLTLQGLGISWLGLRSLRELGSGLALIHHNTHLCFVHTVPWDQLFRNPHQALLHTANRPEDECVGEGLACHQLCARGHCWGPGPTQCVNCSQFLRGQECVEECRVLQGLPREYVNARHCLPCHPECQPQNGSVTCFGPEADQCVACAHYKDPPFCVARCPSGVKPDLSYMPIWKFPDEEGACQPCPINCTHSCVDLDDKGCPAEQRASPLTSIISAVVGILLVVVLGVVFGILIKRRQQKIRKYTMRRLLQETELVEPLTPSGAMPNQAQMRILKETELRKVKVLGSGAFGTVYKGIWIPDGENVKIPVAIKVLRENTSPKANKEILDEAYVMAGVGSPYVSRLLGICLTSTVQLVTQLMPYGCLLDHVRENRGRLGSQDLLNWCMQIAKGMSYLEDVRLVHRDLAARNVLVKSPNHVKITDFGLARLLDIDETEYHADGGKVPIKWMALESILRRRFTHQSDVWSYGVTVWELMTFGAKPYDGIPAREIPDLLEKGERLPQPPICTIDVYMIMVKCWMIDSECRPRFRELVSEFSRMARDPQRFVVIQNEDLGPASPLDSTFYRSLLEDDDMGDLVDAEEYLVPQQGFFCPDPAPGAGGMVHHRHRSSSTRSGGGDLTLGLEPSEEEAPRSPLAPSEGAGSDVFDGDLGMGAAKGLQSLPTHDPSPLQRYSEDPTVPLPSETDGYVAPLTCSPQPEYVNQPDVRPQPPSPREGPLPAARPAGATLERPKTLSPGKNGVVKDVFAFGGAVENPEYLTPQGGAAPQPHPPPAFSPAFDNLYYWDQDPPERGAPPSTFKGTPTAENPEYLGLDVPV

For the compound `CCCSc1nnc2nc3c(nn12)c1ccccc1n3C`, the viability (in general, a read-out of living cells in per cent, often relative to untreated cells) in [1] is 86%; in [3] it was 86% (inactive); in assay [4] it was 98.9% (inactive); in assay [5], 89.3% (inactive); in assay [6] (setting [16]), 86.9%; in [6] (setting [17]) it was 89.3%. The figures for the viability in [12] and in assay [13] were 105% (inactive) and 97% (inactive), respectively. The Her2 level in [2] is 85.5% (inactive). Besides, in [6] (H69AR cells + 2 uM doxorubicin), the differential viability (reversal) is 2.42% (inactive). Besides, the inhibition – broadly, the relative decrease from the control value, in per cent – was -0.27% (inactive) in assay [7], 7.21% (inactive) in assay [8] and 1.27% (inactive) in assay [14]. Also, the figures for the growth inhibition in assay [9] and in [10] were 3.75% (inactive) and 2.38% (inactive), respectively. Besides, the viability increase in [11] was -4.48% (inactive). Further, the RAM network inhibition in [15] is 0.96% (inactive).

On to `Cc1cc2cc(CCNC(=O)CC(C)C)c(=O)[nH]c2cc1C`, for which the viability is 102% in assay [1]; 102% (inactive) in [3]; 93.3% (inactive) in assay [4]; 90.2% (inactive) in assay [5]; 89.4% in assay [6] (setting [16]); 90.2% in assay [6] (setting [17]). Further, the viability in assay [12] is 104% (inactive); in assay [13], 97.7% (inactive). In assay [2], the Her2 level was 128% (inactive). Besides, the differential viability (reversal) in [6] (H69AR cells + 2 uM doxorubicin) was 0.865% (inactive). The inhibition in [7] is -3.73% (inactive); in assay [8], 5% (inactive); in assay [14], 0.365% (inactive). Further, the growth inhibition in assay [9] was -7.38% (inactive); in assay [10], -5.57% (inactive). Besides, the viability increase in assay [11] is -0.47% (inactive). Besides, the RAM network inhibition in assay [15] was 0.73% (inactive).

With `Cc1c(NC(=O)c2noc3c2CCc2ccccc2-3)c(=O)n(-c2ccccc2)n1C`, the viability in [1] is 95.5%; in assay [3] it was 95.5% (inactive); in assay [4] it was 102% (inactive); in assay [5], 99.7% (inactive); in [6] (setting [16]), 105%; in [6] (setting [17]) it was 99.7%. Moreover, the values for the viability in assay [12] and in assay [13] were 101% (inactive) and 102% (inactive), respectively. Further, in [2], the Her2 level was 97.5% (inactive). Further, the differential viability (reversal) in assay [6] (H69AR cells + 2 uM doxorubicin) was -5.54% (inactive). The inhibition is -5.73% (inactive) in assay [7], -7.21% (inactive) in assay [8] and 1.05% (inactive) in assay [14]. Further, the growth inhibition in assay [9] was -3.5% (inactive); in [10] it was 6.45% (inactive). In assay [11], the viability increase was -0.3% (inactive). The RAM network inhibition in [15] was 4.92% (inactive).

As to `COCCOC(=O)c1[nH]c2c(c1C)C(=O)CC(c1ccco1)C2` (stereo not given), the viability is 85% in assay [1]; 85% (inactive) in assay [3]; 57% (inactive) in [4]; 23.6% (active) in assay [5]; 60.9% in [6] (setting [16]); 23.6% in [6] (setting [17]). Moreover, the results for the viability in [12] and in assay [13] were 18.9% (active) and 23.9% (active), respectively. Further, in assay [2], the Her2 level is 71.5% (inactive). For the same compound, the differential viability (reversal) in assay [6] (H69AR cells + 2 uM doxorubicin) was -37.2% (inactive). The inhibition in assay [7] was 0.64% (inactive); in assay [8] it was 5.67% (inactive); in assay [14], 2.79% (inactive). Further, the growth inhibition was -16% (inactive) in assay [9] and -15.1% (inactive) in assay [10]. In assay [11], the viability increase was -4.07% (inactive). Besides, the RAM network inhibition in assay [15] is 2.52% (inactive).

For `COC(=O)Cn1c(CN2CCN(c3ccccc3F)CC2)nc2c1c(=O)n(C)c(=O)n2C`, the viability is 104% in [1]; 104% (inactive) in [3]; 95.3% (inactive) in [4]; 93.8% (inactive) in [5]; 87.3% in assay [6] (setting [16]); 93.8% in assay [6] (setting [17]). The results for the viability in assay [12] and in assay [13] were 97.4% (inactive) and 90.1% (inactive), respectively. Also, the Her2 level in assay [2] was 95% (inactive). Further, in assay [6] (H69AR cells + 2 uM doxorubicin), the differential viability (reversal) is 6.45% (inactive). The inhibition in assay [7] is -3.73% (inactive); in [8], 3.33% (inactive); in [14], 2.47% (inactive). Besides, the growth inhibition was -7.25% (inactive) in [9] and -1.94% (inactive) in assay [10]. In addition, the viability increase in assay [11] is 0.3% (inactive). Besides, in [15], the RAM network inhibition was 6.25% (inactive).
